A selection: hits, their analogues and other compounds. The true share with any hit is near 1.7%.
MIN6 prolif = MIN6 beta-cell proliferation induction. MIN6 cells proliferation, ATPlite luminescence, 48 h; cells starved in 0.2% serum; 100% = growth in 10% serum. proliferation, % at 10 µM. 0.29% of 330,000 active;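 active means compounds whose signal lies at least 3.5 SD above the mean of all wells on their plate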;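 further: 0% = DMSO-treated cells in low-serum medium and 100% = 10% serum control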
HTR5A inv ctr = HTR5A inverse agonism, opioid heterodimer counter-screen; P47898; HTR5A cell line, luminescence; inhibition, % at 9.3 µM; 0.083% of 340,000 active; AID 504634; in the data active means inhibition mostly above about 23%, no sharp cut-off; inactive means mostly below about 18%;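 further: 0% = cells with DMSO and 100% = no-cell wells with DMSO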
MOR-DOR ag-1 = OPRM1-OPRD1 heterodimerization agonism; 0.3% of 340,000 active; AID 504326; activation, % at 9.3 µM; cells, luminescence;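 further: 0% = vehicle-treated cells and 100% = reference agonist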
Target sequence (P35372 whole entry, looked up): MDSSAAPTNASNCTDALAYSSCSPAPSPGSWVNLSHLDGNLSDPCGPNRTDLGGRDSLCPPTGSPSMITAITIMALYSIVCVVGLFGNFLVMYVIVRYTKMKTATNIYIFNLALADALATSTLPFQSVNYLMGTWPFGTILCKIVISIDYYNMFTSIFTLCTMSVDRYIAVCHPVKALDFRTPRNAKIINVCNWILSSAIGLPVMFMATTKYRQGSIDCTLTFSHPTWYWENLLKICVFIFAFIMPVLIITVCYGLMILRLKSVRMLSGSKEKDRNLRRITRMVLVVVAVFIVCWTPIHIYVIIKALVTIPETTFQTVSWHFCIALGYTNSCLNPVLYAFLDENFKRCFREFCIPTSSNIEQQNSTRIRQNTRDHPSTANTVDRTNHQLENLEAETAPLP
Target sequence (P41143 whole entry, looked up): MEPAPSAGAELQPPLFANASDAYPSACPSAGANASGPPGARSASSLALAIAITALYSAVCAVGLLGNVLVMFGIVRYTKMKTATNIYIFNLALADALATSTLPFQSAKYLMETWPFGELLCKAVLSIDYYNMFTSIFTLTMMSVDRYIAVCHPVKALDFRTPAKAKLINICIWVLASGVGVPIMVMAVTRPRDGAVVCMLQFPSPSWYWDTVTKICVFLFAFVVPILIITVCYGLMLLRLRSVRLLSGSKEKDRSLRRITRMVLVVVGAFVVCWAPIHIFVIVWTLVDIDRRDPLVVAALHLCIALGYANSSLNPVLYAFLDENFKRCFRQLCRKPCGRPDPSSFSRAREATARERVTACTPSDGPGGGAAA
HTR5A ag ctr = HTR5A agonism, opioid heterodimer counter-screen; P47898; 0.61% of 340,000 active; HTR5A agonist assay, luminescence, cell-based; activation, % at 9.3 µM; in the data active means activation mostly above about 9.5%, no sharp cut-off; inactive means mostly below about 7.6%;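 further: 0% = cells with vehicle only and 100% = reference agonist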
V-ATPase pHluor = yeast V-ATPase proton transport regulation by pHLuorin; S. cerevisiae, pHLuorin cytosolic pH fluorescence; response, % at 10 µM; 0.37% of 350,000 active; in the data active means response mostly above about 7.3%, no sharp cut-off; inactive means mostly below about 5.4%; further: actives read high
MOR-DOR inv ag = inverse agonist of human OPRM1-OPRD1 heterodimerization. P35372+P41143. cell-based MOR-DOR heterodimer luminescence, inverse agonism. inhibition, % at 9.3 µM. 0.21% of 340,000 active; in the data active means inhibition above about 22%, passing the limit was not always enough;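 further: 0% = cells with DMSO and 100% = wells without cells with DMSO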
MOR-DOR ag-2 = promotes OPRM1-OPRD1 heterodimerization in HTR5A counter-screen | shares compounds with HTR5A ag ctr | U2OS counter-screen cells, complementation luminescence, 3 h | activation, % at 9.3 µM | 13% of 800 active | AID 504913
HTR5A ag confirm = HTR5A (human) agonism, confirmation. shares compounds with HTR5A ag ctr. HTR5A agonist cell assay, luminescence. activation, % at 9.3 µM. 17% of 800 active. AID 504915; in the data active means activation above about 17%;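 further: 0% = cells with vehicle only and 100% = full reference agonist response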
* = called active by the depositor; / = not tested or not shown. Unless noted, no stated cut-off is given here; in the data, active means activation above about 18%; inactive means the rest.

SMILES	MIN6 prolif	HTR5A inv ctr	MOR-DOR ag-1	HTR5A ag ctr	V-ATPase pHluor	MOR-DOR inv ag	MOR-DOR ag-2	HTR5A ag confirm
O=C(c1ccc(Cl)c(S(=O)(=O)N2CCCCCC2)c1)N1CCN(c2ccccn2)CC1	-3	-90	2	25*	1	-12	1	31*
O=C(O)CSc1nnc(-c2ccc3c(c2)OCO3)o1	-1	-28	2	5	-6	-12	/	/
CCN(CC(=O)Nc1ccc(NC(C)=O)cc1)C(=O)/C=C/c1ccc(C)o1	-5	6	1	-2	2	-4	/	/
COc1ccc(N2C(=O)CCC(C(=O)O)C2c2ccc(F)cc2)cc1 (stereo not drawn)	-1	-23	-2	16*	4	9	1	4
CC1CCN(c2ccc(/C=C(\C#N)c3nn(-c4ccccc4)c(N)c3C#N)cc2[N+](=O)[O-])CC1	0	-3	-5	0	-1	21	/	/
COc1ccccc1NC1CCCCC1NS(=O)(=O)c1ccc(C)cc1 (stereo not drawn)	-3	-10	3	8	-1	-15	/	/
CC1(C)CC=CC(COC(=O)c2ccccc2C(=O)O)C1 (stereo not drawn)	/	7	-5	-2	-1	20	/	/
COc1cccc(/C=C/C(=O)OCC(=O)NCCC2=CCCCC2)c1	-3	-9	1	3	-1	-6	/	/
CC1=NNC(=O)/C1=C\c1cn(-c2ccccc2)nc1-c1cccs1	-6	-45	4	17*	4	-28	3	2
COc1cccc(C2CC(=O)Nc3cc4c(cc32)CCC4)c1 (stereo not drawn)	-5	-42	0	15*	0	1	54*	-1
O=C(COc1ccc(-c2ccccc2)cc1)N/N=C/c1cc(O)ccc1Br	-5	-21	4	22*	1	-26	255*	-2
CN(C=O)c1cc([N+](=O)[O-])ccc1OCc1ccccc1	/	2	0	-1	1	0	/	/
Cc1cc(Cl)ccc1NC(=S)NCCN1CCOCC1	0	-20	-2	5	0	9	/	/
CC1=CC(C)(C)N2C(=O)C3(NCCc4c3[nH]c3ccccc43)c3cc(C)cc1c32 (stereo not drawn)	-5	-24	3	16*	-3	-13	32*	6
CC(C)C(OC(=O)CN1C(=O)c2ccccc2C1=O)C(=O)NC1CCCCC1 (stereo not drawn)	-1	-42	-1	15*	4	7	9	6
COc1cccc(CNC(=O)C2CSC3(C)CCC(=O)N23)c1 (stereo not drawn)	-1	5	-3	-2	7	18	/	/
O=C1NC(c2ccc(-c3ccccc3[N+](=O)[O-])o2)C(C(=O)c2ccccc2)C(O)(C(F)(F)F)N1 (stereo not drawn)	-3	-15	10	3	-4	-64	/	/
Cc1n[nH]c(=S)n1-c1ccccc1	-2	15	-2	0	-1	9	/	/
CN(C)c1cccc(NC(=O)Cc2ccc(F)cc2)c1	1	12	-1	18*	4	8	1	8
O=[n+]1c2c(n([O-])c3cc(F)c(N4CCCC4)cc31)CCCC2	0	-35	-2	15*	2	11	1	40*
CCN(CC)CCCNC(=S)N1CCN(c2nc3ccccc3n2CC)CC1	1	-30	0	19*	-1	3	2	46*
NS(=O)(=O)c1ccc(NC(=O)COc2cccc3ccccc23)cc1	-5	9	-2	3	-2	11	/	/
COc1cc(C(=O)NCC(=O)N/N=C/c2ccc(OC(=O)c3ccco3)cc2)cc(OC)c1OC	-3	-9	-2	22*	2	11	1	4
CC(c1ccccc1)N1CCN(C(=O)CCl)CC1 (stereo not drawn)	-6	1	-2	0	1	9	/	/
O=C(CNc1ccc(F)cc1)N/N=C1\CCCc2ccccc21	0	-42	5	16*	4	-28	8	17*
SMILES	MIN6 prolif	HTR5A inv ctr	MOR-DOR ag-1	HTR5A ag ctr	V-ATPase pHluor	MOR-DOR inv ag	MOR-DOR ag-2	HTR5A ag confirm
CCn1c(N2CCN(S(=O)(=O)c3ccc(OC)cc3)CC2)nc2ccccc21	-1	-69	-1	18*	3	4	3	37*
O=C(CCn1c(=S)oc2ccccc21)NCCC1=CCCCC1	2	-13	-1	4	1	6	/	/
CC1CCC(NCCNC(=O)c2ccco2)CC1 (stereo not drawn)	1	12	0	7	-2	3	/	/
CC(OC(=O)c1ccc2c(c1)OCO2)C(=O)NC1CCCCC1C (stereo not drawn)	2	10	-3	-4	-8	16	/	/
Cn1c(C(=O)N2CCN(c3ccc(F)cc3)CC2)cc2ccccc21	-3	-28	2	1	0	-11	/	/
CCOC(=O)C(C)N1N=C(/C=C/c2ccc(C)cc2)CCC1=O (stereo not drawn)	0	-54	-2	21*	2	8	1	4
COc1ccc(NS(=O)(=O)c2cccc(C(=O)NCC(c3ccccc3)N(C)C)c2)cc1 (stereo not drawn)	-1	0	3	1	-4	-18	/	/
CC(=O)CCn1cnc([N+](=O)[O-])n1	-2	1	-2	15*	0	9	60*	-1
C[C@@H]1ON(C)[C@H]2C[C@H]3c4cc(-c5cccc(F)c5)ccc4CCN3C(=O)[C@@H]12	/	0	-2	0	-1	9	/	/
COc1ccc(CNC(=O)C2CCN(c3nc(-c4ccccc4)nc4c3CCC4)CC2)cc1	-6	16	-1	-1	-1	4	/	/
O=C(COc1ccccc1)Nc1ccc(-c2nnc(-c3ccco3)o2)cc1	-2	-30	7	16*	-1	-34	0	1
CCOC(=O)C1=C(COC(=O)/C=C/c2ccco2)NC(=O)NC1C (stereo not drawn)	2	3	4	16*	-5	-23	4	0
CCCCCCCCCS(=O)(=O)Nc1cc(C)ccn1	0	-13	-2	5	2	10	/	/
Cn1c(=O)cc(SCC(=O)N2CCN(Cc3ccc4c(c3)OCO4)CC2)c2ccccc21	-2	3	-3	18*	-1	17	2	-2
COc1ccc(C(=O)Nc2cccc([N+](=O)[O-])c2)cc1Br	-3	-47	12	19*	1	-51	8	0
CCc1ccc(-c2cc(C(=O)Nc3ccc(S(=O)(=O)NC(C)=O)cc3)c3ccccc3n2)cc1	-4	-51	-2	21*	4	12	10	-3

Bioassay records from PubChem.
